Where “and” joins values, the source holds several entries; their conditions need not be identical. Equal entries are not always repeated. Results filed as inconclusive are left out. Where a call stands in place of a potency, no number is given. Some compounds were tested as several samples or in several runs, with calls that do not always agree. Calls of active or inactive are those of the source. The call rests on the fitted dose curve; in most records, active means well fitted inhibition curve with a large enough effect in the repeat runs; inconclusive means weak or mixed curves; inactive means no such curve, though single readings can be large or run the other way.

The results in this text go back to PubChem BioAssay (Tox21).
Potency means the concentration at half of the fitted maximal effect.

The assay deals with Cytochrome P450 3A4 (Homo sapiens) (UniProt P08684). Kind of assay: Cytochrome P450 Family 3 Subfamily A Member 4 (CYP3A4) small molecule antagonists: luciferase reporter qHTS assay (AID 1671201). Further: nearly all actives have a fitted effect of over 50% in size. As to conditions: P450-Glo CYP3A4 enzyme, luciferin luminescence, 1 h; series mostly up to 115 µM; activity change, negative = inhibition: at the top concentration. A digest of the protocol: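 P450-Glo CYP3A4 luminescent assay: compounds preincubated 10 min at room temperature with enzyme and proluciferin substrate, NADPH regeneration added, 1 h room-temperature reaction, stopped with luciferin detection reagent; luminescence read after 20 min. Ketoconazole positive control.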
Sequence of Cytochrome P450 3A4 (Homo sapiens) (P08684 whole entry, looked up): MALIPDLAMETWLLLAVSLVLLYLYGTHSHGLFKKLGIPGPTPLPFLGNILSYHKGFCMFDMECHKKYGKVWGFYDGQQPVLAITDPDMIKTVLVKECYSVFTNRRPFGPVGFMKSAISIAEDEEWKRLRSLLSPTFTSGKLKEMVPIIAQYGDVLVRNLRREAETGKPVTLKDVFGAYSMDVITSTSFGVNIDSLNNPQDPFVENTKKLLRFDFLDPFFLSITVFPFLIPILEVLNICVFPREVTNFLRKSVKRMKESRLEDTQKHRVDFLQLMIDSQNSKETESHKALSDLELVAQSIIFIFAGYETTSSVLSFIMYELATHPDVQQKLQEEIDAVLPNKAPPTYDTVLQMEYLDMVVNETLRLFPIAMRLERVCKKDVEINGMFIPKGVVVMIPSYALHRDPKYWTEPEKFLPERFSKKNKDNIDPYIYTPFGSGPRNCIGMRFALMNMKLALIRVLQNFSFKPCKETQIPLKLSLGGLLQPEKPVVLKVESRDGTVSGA
On to `CCCCCCCCCCCCCO`, for which the Potency result is “inactive”.
The same measure, in the same setting: the value for `C=CCOC(=O)C(=C)C` was “inactive”; that for `NCCOCCO` was “inactive”; that for `CCCCCC=O` was “inactive”.
Same read-out and setting: the value for `CC(=O)[C@H]1CC[C@H]2[C@@H]3CC=C4C[C@@H](O)CC[C@]4(C)[C@H]3CC[C@]12C` was “inactive”; that for `OCCNCCO` was “inactive”.
Same read-out and setting: to `OC[C@@H](O)[C@@H](O[C@@H]1O[C@H](CO)[C@H](O)[C@H](O)[C@H]1O)[C@H](O)[C@@H](O)CO` belongs “inactive”; to `CCCCCCCCCCC(CO)CCCCCCCC` (stereo unspecified), “inactive”.
Consider `CCO[Si](CCCNC(N)=O)(OCC)OCC`, for which the Potency result was “inactive”.
Same read-out and setting: the value for `Nc1ccc2c(O)cc(S(=O)(=O)O)cc2c1` was “inactive”.
`CCCN1C=CN(C)C1`: the Potency entry was “inactive”.
On the same count and under the same terms, the value for `O=C(O)CCCCCCCCCCCC(=O)O` was “inactive”.
Consider `C[C@]12C=CC(=O)C=C1CC[C@H]1[C@@H]3C[C@@H](O)[C@](O)(C(=O)CO)[C@@]3(C)C[C@H](O)[C@@]12F`, for which the “activity change, negative = inhibition” value is -18.2% [at 52.9 µM] (inactive).
As to `CC(C)[N+](C)(CCOC(=O)C1c2ccccc2Oc2ccccc21)C(C)C`, the Potency entry was “inactive”.
On the same count and under the same terms, to `CC(C)=CCO` belongs “inactive”.
Still for that read-out and setting: to `CC(C)(C)c1cccc(C(C)(C)C)c1O` belongs “inactive”; to `C[C@]12CC[C@@H]3c4ccc(O)cc4CC[C@H]3[C@@H]1CC[C@@H]2O`, “inactive”.
The same measure, in the same setting: the value for `COC(=O)c1ccc(C)cc1` was “inactive”; that for `CCCCCC1C(=O)CCC1CC(=O)OC` (stereo unspecified) was “inactive”.
Turning to `C=C[Si](OCCOC)(OCCOC)OCCOC`, the Potency was 20.1 µM (active) and 31.7 µM (active).
The same measure, in the same setting: the value for `Cc1ccc(/C(=C\CN2CCCC2)c2ccccn2)cc1` was “inactive”.
As for `O=C(O)CCCC(=O)O`, the “activity change, negative = inhibition” value was 5.5% (inactive).
As for `[Na+]`, the Potency entry was “inactive”.
On the same count and under the same terms, the value for `Nc1ccc(O)c(N)c1` was 63.3 µM (active); that for `CC1(C)C(C=C(Cl)Cl)C1C(=O)OCc1cccc(Oc2ccccc2)c1` (stereo unspecified) was “inactive”.
On to `C[C@]12CC[C@@H]3c4ccc(O)cc4CC[C@H]3[C@@H]1CC[C@H]2O`, for which the “activity change, negative = inhibition” value was -5.15% (inactive).
Turning to `NCCN`, the Potency was 81.2 µM (active) and inactive.
The same measure, in the same setting: to `CCC(Cc1c(I)cc(I)c(N)c1I)C(=O)O` (stereo unspecified) belongs “inactive”; to `c1ccc2ncccc2c1`, “inactive”.
The same measure, in the same setting: the value for `Cc1ccc2c(c1)C(=O)OC2=O` was “inactive”.
For the molecule `NC[C@H](O)c1ccc(O)c(O)c1`, the “activity change, negative = inhibition” value was 0.157% [at 52.9 µM] (inactive).
